# From ChEMBL document CHEMBL2218924, “A broad activity screen in support of a chemogenomic map for kinase signalling research and drug discovery” (Biochem J, 2013)
# Biological target: T1, Serine/threonine-protein kinase BRSK1 (Homo sapiens) (UniProt Q8TDC3)
# T1 sequence (whole entry): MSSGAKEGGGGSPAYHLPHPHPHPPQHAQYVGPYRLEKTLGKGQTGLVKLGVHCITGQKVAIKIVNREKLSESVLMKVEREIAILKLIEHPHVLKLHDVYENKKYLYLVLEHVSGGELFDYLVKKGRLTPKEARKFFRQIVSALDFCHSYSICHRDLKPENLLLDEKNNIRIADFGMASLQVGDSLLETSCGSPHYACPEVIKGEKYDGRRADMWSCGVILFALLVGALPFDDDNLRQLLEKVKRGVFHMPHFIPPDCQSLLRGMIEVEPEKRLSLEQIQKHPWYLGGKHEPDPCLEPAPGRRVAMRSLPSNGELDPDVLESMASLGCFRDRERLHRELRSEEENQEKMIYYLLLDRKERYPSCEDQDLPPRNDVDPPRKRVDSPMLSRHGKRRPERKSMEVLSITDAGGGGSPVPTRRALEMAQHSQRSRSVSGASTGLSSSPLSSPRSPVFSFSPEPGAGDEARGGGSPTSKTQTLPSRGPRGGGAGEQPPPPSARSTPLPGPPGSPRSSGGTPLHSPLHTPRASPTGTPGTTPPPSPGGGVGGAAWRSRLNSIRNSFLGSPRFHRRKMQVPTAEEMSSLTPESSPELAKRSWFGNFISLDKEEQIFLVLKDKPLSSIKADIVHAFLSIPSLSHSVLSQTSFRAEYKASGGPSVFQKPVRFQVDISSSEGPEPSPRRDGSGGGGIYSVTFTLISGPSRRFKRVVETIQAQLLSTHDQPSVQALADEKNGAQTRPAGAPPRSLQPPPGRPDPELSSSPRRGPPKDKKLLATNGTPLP
# Settings: at 10 µM
row,Structure (SMILES),residual activity
1,O=C1Nc2ccc(Br)cc2/C1=C\c1cc2c([nH]1)CCCC2,105%
2,COc1cc2ncnc(Nc3ccc(NC(=O)c4ccccc4)cc3)c2cc1OC,63%
3,O=C1NC(=O)/C(=C\c2ccc3nccnc3c2)S1,65%
4,O=C(Nc1cccc(Nc2nccc(Nc3cccc(C(F)(F)F)c3)n2)c1)C1CC1,27%
5,CCN(CC)CCCCN1c2ccccc2Oc2ccc(Cl)cc21,105%
6,Cc1cncc2cccc(S(=O)(=O)N3CCCN(C(=O)CN)C[C@H]3C)c12,66%
7,N#C/C(=C(\N)Sc1ccc(N)cc1)c1ccccc1C(F)(F)F,74%
8,O=C1Nc2cc(Br)ccc2/C1=C1/Nc2ccccc2/C1=N\O,12%
9,CC#CC(=O)Nc1cc2c(Nc3ccc(F)c(Cl)c3)ncnc2cn1,81%
10,Nc1ccc2ncnc(NCCc3ccc(Oc4ccccc4)cc3)c2c1,49%
11,O=C(Nc1cccc(Nc2cc(Nc3cccc(C(F)(F)F)c3)ncn2)c1)C1CC1,29%
12,COc1ccc(OC)c2c(=S)c3ccccc3[nH]c12,76%
13,O=c1c2ccccc2[nH]c(=S)n1CCN1CCC(=C(c2ccc(F)cc2)c2ccc(F)cc2)CC1,78%
14,CN(C)CCCn1cc(C2=C(c3c[nH]c4ccccc34)C(=O)NC2=O)c2ccccc21,39%
15,COc1cc2ncnc(Nc3ccc(O)c(Br)c3)c2cc1OC,22%
16,COc1cc2ncc(-c3ccccc3)nc2cc1OC,86%
17,COc1ccc(C(=O)Nc2sc3c(c2C(N)=O)CCCC3)cc1OC,96%
18,CO[C@H]1C[C@@H]2CC[C@@H](C)[C@@](O)(O2)C(=O)C(=O)N2CCCC[C@H]2C(=O)O[C@H]([C@H](C)C[C@@H]2CC[C@@H](O)[C@H](OC)C2)CC(=O)[C@H](C)/C=C(\C)[C@@H](O)[C@@H](OC)C(=O)[C@H](C)C[C@H](C)/C=C/C=C/C=C/1C,68%
19,c1ccc2c(-c3ccncc3)c[nH]c2c1,59%
20,CNc1cc2c(Nc3cccc(Br)c3)ncnc2cn1,8%
21,C[C@@H](N)[C@H]1CC[C@H](C(=O)Nc2ccncc2)CC1,107%
22,c1ccc(-c2n[nH]cc2-c2ccnc3ccccc23)nc1,58%
23,O=C(O)c1ccc2c3c1cccc3c(=O)n1c3ccccc3nc21,46%
24,CCN(CC)C(=O)c1ccc(Nc2nc(OCC3CCCCC3)c3nc[nH]c3n2)cc1,15%
25,CC(C)n1cnc2/c(=N/c3cccc(Cl)c3)nc(NCCO)[nH]c21,89%
26,CC(=O)O/N=C1\C(=C2\C(=O)Nc3cc(Br)ccc32)Nc2ccccc21,24%
27,CC(C)n1cnc2c(NCc3ccccc3)nc(NCCCO)nc21,100%
28,CC(=O)c1ccc(N2CCOCC2)cc1O,95%
29,Cc1ccc(NC2=CC(=O)c3sc(C)nc3C2=O)cc1,105%
30,Cc1cccc(-c2[nH]c(C(C)(C)C)nc2-c2ccc3c(c2)OCO3)n1,106%
